Activity calls are given as the source filed them.

The target in one assay is Albumin (Bos taurus) (UniProt P02769). Put plainly: bovine serum albumin binders on microarray, profiling panel, artefact control for SMM control protein annotation, biochemical, small-molecule microarray, Alexa647 label, 635/667 nm fluorescence (AID 1118).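 Note: score merges 667 nm emission intensity and signal-to-noise per printed compound spot.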 The note with it: BSA-A647 binding, fluorescence 635 nm, higher = more signal.
Chain of Albumin (Bos taurus) (P02769 whole entry, looked up): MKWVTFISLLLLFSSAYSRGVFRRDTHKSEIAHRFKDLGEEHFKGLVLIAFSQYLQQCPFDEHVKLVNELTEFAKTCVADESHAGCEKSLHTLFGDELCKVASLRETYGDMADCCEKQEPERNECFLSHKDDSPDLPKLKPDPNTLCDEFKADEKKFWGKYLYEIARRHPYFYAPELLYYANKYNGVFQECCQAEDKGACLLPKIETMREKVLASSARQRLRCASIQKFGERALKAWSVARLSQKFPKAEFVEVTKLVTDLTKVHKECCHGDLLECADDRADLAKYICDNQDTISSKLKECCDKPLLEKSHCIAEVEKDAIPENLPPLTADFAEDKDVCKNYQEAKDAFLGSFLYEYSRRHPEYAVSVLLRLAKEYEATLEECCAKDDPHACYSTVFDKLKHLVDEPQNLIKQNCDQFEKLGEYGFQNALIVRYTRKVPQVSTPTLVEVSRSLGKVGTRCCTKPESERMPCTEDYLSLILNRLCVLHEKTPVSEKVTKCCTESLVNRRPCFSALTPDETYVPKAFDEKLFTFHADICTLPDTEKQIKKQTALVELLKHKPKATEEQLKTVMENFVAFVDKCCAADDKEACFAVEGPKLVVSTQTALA
Assay [1] is described as follows: small-molecule microarray binders of probe aXIP, primary screen, biochemical, NeuroSMM set, 635/667 nm fluorescence (AID 1119).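 Note: probe is the protein aXip251-270 applied at 1 µg/mL to compound-printed slides; binding of probe to printed compounds measured as 667 nm fluorescence plus signal to noise.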 The note with it: higher = more signal, called active from +8 up or from −8 down.
Assay [2] in a line: small-molecule binders of probe aNOTCH3, primary screen, biochemical, small-molecule microarray, 635/667 nm fluorescence (AID 1120).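 Note: probe is a biotin-tagged antibody raised against NOTCH3 rather than NOTCH3 protein; score merges spot fluorescence near 667 nm with spot signal to noise.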 To be noted: higher = more signal.
Assay [3] can be described thus: small-molecule binders of probe aNOTCH2, primary screen, biochemical, small-molecule microarray, 635/667 nm fluorescence (AID 1121).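 Note: score merges feature fluorescence read at 667 nm with its signal to noise.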 The note with it: higher = more signal.
Assay [4] addresses Carbonic anhydrase 2 (Homo sapiens) (UniProt P00918). The assay can be described thus: CAII small-molecule binders, profiling panel, biochemical, small-molecule microarray, Alexa647-labelled CAII (AID 1122). The note with it: CAII-A647 binding fluorescence, higher = more signal.
Assay [5] in a line: COS7 lysate on small-molecule microarray, probe aHis, 635 nm (AID 1123).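 Note: z-score combines 667nm fluorescence intensity with signal-to-noise per printed compound spot.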 The note with it: COS7 cell lysate, fluorescence, higher = more signal.
The nature of assay [6]: compound binding in COS7 lysate, probe aLAP1, primary screen, cell lysate, small-molecule microarray (AID 1124).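 Note: lysate comes from COS7 cells expressing LAP1 and is applied at 0.3 µg/mL; score merges spot fluorescence near 667 nm with signal-to-noise over triplicate slides.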 The note with it: probe aLAP1, fluorescence, higher = more signal.
In a further assay the test system is Sam68 (KHDRBS1). Put plainly: Sam68 small-molecule binders, primary screen, biochemical, small-molecule microarray, 635 nm fluorescence (AID 1125).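 Note: score merges 667 nm channel intensity with signal to noise over triplicate slides.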 The note with it: small-molecule microarray binding, higher = more signal.
Assay [7] relates to Chordin-like protein 2 (CHRDL2). The assay can be described thus: CHRDL2 small-molecule binders, primary screen, biochemical, small-molecule microarray, 635 nm fluorescence (AID 1126).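 Note: printed compound slides probed with Chrdl2 protein at 4 µg/mL for 1 h at 4 C; score merges 667 nm emission intensity with signal to noise over three replicate slides.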 The note with it: small-molecule microarray binding, fluorescence 635 nm; higher = more signal.
The target of assay [8] is Concanavalin-A (Canavalia ensiformis) (UniProt P02866). The assay can be described thus: ConA small-molecule binders, primary screen, artefact control for SMM control protein annotation, biochemical, small-molecule microarray, Alexa647 label, 635 nm (AID 1127).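 Note: z combines 667 nm emission intensity with signal-to-noise across three replicate slides.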 The note with it: ConA-A647 binding fluorescence, higher = more signal.
Chain of Concanavalin-A (Canavalia ensiformis) (P02866 whole entry, looked up): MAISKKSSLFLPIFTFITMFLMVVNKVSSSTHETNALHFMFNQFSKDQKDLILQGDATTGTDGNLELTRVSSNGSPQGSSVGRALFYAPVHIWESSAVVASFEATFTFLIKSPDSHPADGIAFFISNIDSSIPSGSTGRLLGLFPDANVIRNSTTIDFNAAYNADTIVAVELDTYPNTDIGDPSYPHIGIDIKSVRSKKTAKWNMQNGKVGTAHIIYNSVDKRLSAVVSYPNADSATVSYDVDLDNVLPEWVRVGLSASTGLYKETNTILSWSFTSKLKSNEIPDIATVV
Assay [9] is described as follows: anti-His antibody binders, primary screen, artefact control for SMM control protein annotation, biochemical, small-molecule microarray, 635 nm fluorescence (AID 1128).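 Note: score merges feature fluorescence with signal-to-noise for each printed compound spot.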 The note with it: anti-His Alexa647 antibody binding, higher = more signal.
Assay [10] concerns Human papillomavirus type 1a E7 protein (residues 1-88). The assay can be described thus: HPV1a E7 small-molecule binders, primary screen, biochemical, small-molecule microarray, residues 1-88, 635 nm (AID 1129). To be noted: small-molecule microarray binding, fluorescence 635 nm; higher = more signal.
The target in assay [11] is Focal adhesion kinase 1 (Homo sapiens) (UniProt Q05397). Put plainly: small-molecule microarray binders of FAK, primary screen, biochemical, 635/667 nm fluorescence, BSA, DTT (AID 1130).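 Note: composite of spot emission at 667 nm and signal to noise over triplicate slides.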 To be noted: PTK2 binding, 635 nm fluorescence, higher = more signal.
Chain of Focal adhesion kinase 1 (Homo sapiens) (Q05397 whole entry, looked up): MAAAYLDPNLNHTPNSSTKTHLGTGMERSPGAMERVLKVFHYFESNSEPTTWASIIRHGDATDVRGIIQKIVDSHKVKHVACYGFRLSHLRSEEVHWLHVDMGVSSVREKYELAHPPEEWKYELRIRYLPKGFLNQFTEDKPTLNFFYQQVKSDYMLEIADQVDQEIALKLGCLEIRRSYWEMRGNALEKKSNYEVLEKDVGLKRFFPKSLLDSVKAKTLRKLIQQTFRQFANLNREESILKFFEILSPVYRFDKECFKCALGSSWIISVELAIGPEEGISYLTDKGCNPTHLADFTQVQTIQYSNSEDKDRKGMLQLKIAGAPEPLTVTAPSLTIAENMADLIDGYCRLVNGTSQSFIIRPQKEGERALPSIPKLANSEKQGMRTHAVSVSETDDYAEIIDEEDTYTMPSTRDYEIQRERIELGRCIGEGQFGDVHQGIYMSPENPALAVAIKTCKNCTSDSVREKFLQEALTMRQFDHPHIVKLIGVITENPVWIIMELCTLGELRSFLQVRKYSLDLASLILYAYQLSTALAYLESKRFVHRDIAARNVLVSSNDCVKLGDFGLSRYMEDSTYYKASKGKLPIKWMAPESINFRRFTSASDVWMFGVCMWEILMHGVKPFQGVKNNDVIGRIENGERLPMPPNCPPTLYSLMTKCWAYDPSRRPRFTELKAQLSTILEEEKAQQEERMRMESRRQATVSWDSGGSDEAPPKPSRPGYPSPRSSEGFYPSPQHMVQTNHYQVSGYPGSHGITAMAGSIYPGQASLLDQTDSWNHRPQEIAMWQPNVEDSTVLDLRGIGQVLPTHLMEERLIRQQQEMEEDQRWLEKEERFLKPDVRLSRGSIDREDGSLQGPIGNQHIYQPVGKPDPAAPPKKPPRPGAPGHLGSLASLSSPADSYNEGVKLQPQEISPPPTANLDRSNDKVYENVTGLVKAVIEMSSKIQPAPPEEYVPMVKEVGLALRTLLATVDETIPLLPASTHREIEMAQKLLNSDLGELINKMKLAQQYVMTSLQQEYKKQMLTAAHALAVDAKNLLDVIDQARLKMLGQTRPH
Assay [12] has as its system Fibrinogen (Alexa647-labelled). The assay can be described thus: fibrinogen binders on compound microarrays, profiling panel, artefact control for SMM control-protein annotation, biochemical, small-molecule microarray, 635/667 nm fluorescence (AID 1131).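 Note: z-score merges 667 nm fluorescence with per-spot signal-to-noise over triplicate slides.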 The note with it: fibrinogen-A647 binding fluorescence, higher = more signal.
For assay [13], the target named is Follistatin (Homo sapiens) (UniProt P19883). The assay can be described thus: follistatin binders on small-molecule microarrays, primary screen, biochemical, small-molecule microarray, 635/667 nm fluorescence (AID 1132). To be noted: FST binding, 635 nm fluorescence, higher = more signal.
Chain of Follistatin (Homo sapiens) (P19883 whole entry, looked up): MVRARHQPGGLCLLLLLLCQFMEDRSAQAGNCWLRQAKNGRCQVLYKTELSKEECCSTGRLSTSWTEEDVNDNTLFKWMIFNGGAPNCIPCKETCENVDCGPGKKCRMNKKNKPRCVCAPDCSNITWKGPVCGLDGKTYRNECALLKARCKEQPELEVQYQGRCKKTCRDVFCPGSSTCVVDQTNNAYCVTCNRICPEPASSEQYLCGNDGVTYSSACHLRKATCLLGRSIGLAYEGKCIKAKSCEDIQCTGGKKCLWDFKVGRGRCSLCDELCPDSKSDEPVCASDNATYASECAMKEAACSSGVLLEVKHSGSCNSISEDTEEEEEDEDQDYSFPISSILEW
Assay [14] has as its target Fibroblast growth factor 2 (Homo sapiens) (UniProt P09038). Put plainly: FGF2 binders on small-molecule microarrays, primary screen, biochemical, small-molecule microarray, 635/667 nm fluorescence (AID 1133). The note with it: small-molecule microarray binding, FGF2, fluorescence 635/667; higher = more signal.
The nature of assay [15]: mitochondrial membrane potential change in A549 cells, profiling panel, cell-based, JC-1 fluorescence, basal, 24 h, 100 nL (AID 1138).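 Note: A549 lung adenocarcinoma cells under basal conditions with no added stimulus; test concentration not given here.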 The note with it: higher = more signal.
The test system of the next assay is Lefty1. The assay can be described thus: Lefty1 binders on small-molecule microarrays, primary screen, biochemical, small-molecule microarray, 635/667 nm fluorescence (AID 1139). To be noted: small-molecule microarray binding, fluorescence 635/667; higher = more signal.
Assay [16] concerns wheat germ agglutinin (Triticum aestivum), Alexa647-labelled. The assay can be described thus: wheat germ agglutinin binders on compound microarrays, profiling panel, artefact control for SMM control-protein annotation, biochemical, small-molecule microarray, 635/667 nm fluorescence (AID 1140).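 Note: score merges 667 nm feature emission with signal to noise over triplicate slides.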 The note with it: WGA-A647 binding, 635 nm fluorescence, higher = more signal.
The target in assay [17] is Luciferin 4-monooxygenase (Photinus pyralis) (UniProt P08659). Put plainly: firefly luciferase enzyme inhibitors, primary screen, biochemical, luminescence, purified enzyme, 2006 set (AID 1141).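 Note: cell-free assay with purified firefly luciferase at 100 ng per well in PBS; test concentration not given here.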 To be noted: SteadyGlo luminescence, 30 min, higher = more signal, called active from +8 up or from −8 down.
Chain of Luciferin 4-monooxygenase (Photinus pyralis) (P08659 whole entry, looked up): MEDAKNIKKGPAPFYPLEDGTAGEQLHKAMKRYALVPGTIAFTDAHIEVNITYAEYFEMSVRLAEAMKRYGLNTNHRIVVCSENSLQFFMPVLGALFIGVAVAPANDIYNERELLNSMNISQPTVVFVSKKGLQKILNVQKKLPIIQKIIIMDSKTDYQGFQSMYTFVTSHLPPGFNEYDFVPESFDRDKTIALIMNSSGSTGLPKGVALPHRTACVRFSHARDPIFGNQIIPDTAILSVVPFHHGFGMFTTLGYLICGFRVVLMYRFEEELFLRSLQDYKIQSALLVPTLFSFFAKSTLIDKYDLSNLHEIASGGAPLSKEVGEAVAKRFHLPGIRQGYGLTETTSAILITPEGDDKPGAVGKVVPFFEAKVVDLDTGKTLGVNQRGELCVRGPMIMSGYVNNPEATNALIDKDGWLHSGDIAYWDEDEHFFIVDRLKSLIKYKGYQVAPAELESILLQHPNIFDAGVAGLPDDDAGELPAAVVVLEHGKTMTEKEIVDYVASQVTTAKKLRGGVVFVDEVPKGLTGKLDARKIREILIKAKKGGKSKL

Chain of Fibroblast growth factor 2 (Homo sapiens) (P09038 whole entry, looked up): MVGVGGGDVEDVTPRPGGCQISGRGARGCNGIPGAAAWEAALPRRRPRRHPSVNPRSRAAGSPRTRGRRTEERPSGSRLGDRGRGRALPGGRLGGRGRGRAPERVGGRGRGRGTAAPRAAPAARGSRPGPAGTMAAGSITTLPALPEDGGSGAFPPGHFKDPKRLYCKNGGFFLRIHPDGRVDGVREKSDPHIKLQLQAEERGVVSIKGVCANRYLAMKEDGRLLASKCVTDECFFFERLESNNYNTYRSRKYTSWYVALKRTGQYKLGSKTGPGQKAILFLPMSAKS

With `COCCOC(=O)N1C(=O)[C@@]2(c3ccccc31)[C@H](C(=O)NC[C@H](O)c1ccccc1)[C@H]1C(=O)O[C@H](c3ccccc3)[C@H](c3ccccc3)N1[C@@H]2c1ccc(OCCO)cc1`, the composite z-score in the assay with Albumin (Bos taurus) was 0.605; in assay [2] it was 0.267; in assay [3] it was -0.0959; in [4], 0.492; in assay [5], 1.53; in [6], -0.0994. Further, the composite z-score with Sam68 (KHDRBS1) amounted to 1.3; in assay [7] it was 1.22; in assay [8], 1.12; in assay [9], 0.791; in [10], 1.15; in assay [11] it was 0.367. Also, the composite z-score is 0.715 in assay [12]; 1.47 in assay [13]; 1.77 in assay [14]; 1.58 in the assay with Lefty1; 0.387 in assay [16]. For the same molecule, in assay [1], the composite Z-score was -0.404 (inactive). Besides, the z-score in assay [15] is -0.542; in assay [17] it was 0.888 (inactive).

As to `O=C1OCCC=C[C@H]2OC34C=CCN(Cc5ccccc5)C(=O)[C@H]3N(CCCO)C(=O)[C@@H]4C12` (stereo not given in full), the composite z-score is 0.117 with Albumin (Bos taurus); -0.275 in assay [2]; -0.164 in assay [3]; 0.897 in [4]; 0.0967 in [5]; -0.322 in assay [6]. For the same molecule, the composite z-score in the assay with Sam68 (KHDRBS1) is -1.22; in [7], -0.229; in assay [8], -0.731; in [9], 1.76; in assay [10] it was -1.17; in [11], -0.0769. Moreover, the composite z-score in assay [12] is -0.887; in assay [13], -0.145; in [14], -0.349; with Lefty1, 0.181; in assay [16], -0.194. For the same molecule, the composite Z-score in assay [1] was -0.241 (inactive). The figures for the z-score in [15] and in [17] were -0.778 and 0.0952 (inactive), respectively.

In the case of `CN(C)C(=O)[C@]1(CCC(=O)OC(C)(C)C)N=C(c2ccc(OCCCO)cc2)O[C@@H]1c1ccccc1N=[N+]=[N-]`, the composite z-score in the assay with Albumin (Bos taurus) was 0.934; in [2] it was 0.374; in assay [3] it was -0.0985; in [4], 0.719; in assay [5], 3.15; in assay [6], 0.964. The composite z-score in the assay with Sam68 (KHDRBS1) is 1.31; in [7], -0.516; in assay [8] it was 0.858; in assay [9], 0.128; in [10] it was 1.3; in [11], 0.383. For the same molecule, the composite z-score is 0.996 in assay [12]; 1.25 in assay [13]; 0.347 in assay [14]; -0.037 with Lefty1; 1.15 in assay [16]. Moreover, in [1], the composite Z-score is 0.155 (inactive). For the same molecule, the values for the z-score in [15] and in assay [17] were 0.752 and -7.84 (inactive), respectively.

For `COC(=O)c1ccc(C(O)C2C=CC3C(=O)N(c4ccccc4)C(=O)C3N2Nc2ccc(C#N)cc2)o1` (stereo not given), the composite z-score was 0.887 with Albumin (Bos taurus); 0.0282 in assay [2]; -0.0878 in [3]; 0.436 in [4]; 2.85 in assay [5]; 0.387 in assay [6]. For the same molecule, the composite z-score in the assay on Sam68 (KHDRBS1) turned out to be 0.735; in assay [7], 0.0997; in assay [8] it was 0.635; in assay [9], 0.355; in assay [10] it was 0.889; in assay [11], 0.303. Further, the composite z-score was 1 in assay [12]; 0.62 in [13]; 0.275 in assay [14]; -0.0841 in the assay on Lefty1; 0.475 in assay [16]. In [1], the composite Z-score is -0.336 (inactive). For the same molecule, the z-score was 0.385 in [15] and -1.32 (inactive) in [17].

With `O=C1N(CCS(=O)(=O)c2ccccc2)Cc2ccccc2[C@H]2OC(c3ccc(OCCCO)cc3)=N[C@@]12CCS(=O)(=O)c1ccccc1`, the composite z-score was -0.284 in the assay with Albumin (Bos taurus); -0.0247 in [2]; -0.0586 in [3]; 0.524 in assay [4]; 2.64 in assay [5]; 0.708 in [6]. Besides, the composite z-score in the assay with Sam68 (KHDRBS1) was found to be 1.3; in assay [7], 0.242; in assay [8], 1.22; in assay [9], 2.44; in [10], 1.21; in [11], 0.772. In addition, the composite z-score is 0.561 in assay [12]; 1.33 in [13]; 1.31 in [14]; -0.0425 with Lefty1; 1.09 in assay [16]. Besides, the composite Z-score in [1] is 1.81 (inactive). In addition, the z-score was -1.15 in assay [15] and -1.7 (inactive) in [17].

Regarding `CN(C)C(=O)[C@@]1(CCC(=O)OC(C)(C)C)N=C(c2ccc(OCCCO)cc2)O[C@H]1c1ccccc1`, the composite z-score in the assay with Albumin (Bos taurus) was 0.955; in [2], 0.519; in [3], -0.0125; in assay [4], 0.842; in [5], 3.16; in assay [6], 0.55. Further, the composite z-score with Sam68 (KHDRBS1) is 0.926; in assay [7] it was -0.719; in assay [8] it was 0.683; in assay [9] it was 3.44; in assay [10], 1.11; in assay [11], 0.384. Moreover, the composite z-score is 0.65 in assay [12]; 0.381 in [13]; -0.309 in [14]; -0.943 in the assay on Lefty1; 0.798 in [16]. Also, in assay [1], the composite Z-score is 0.58 (inactive). The results for the z-score in assay [15] and in assay [17] were -0.457 and -0.874 (inactive), respectively.
